Data from article PMC7862700, “An all-to-all approach to the identification of sequence-specific readers for epigenetic DNA modifications on cytosine”.

How the values were obtained:
Assay in all cases: DAPPL (digital affinity profiling via proximity ligation, sequencing); 10 mM Tris-HCl pH 7.5, 50 mM NaCl, 1 mM DTT, 4% glycerol, room temperature, 30 min; GST-TFs on glutathione beads, 16-mer random dsDNA library, 0.1% formaldehyde crosslink after washing; high values mean tight binding
[1] = biological target: T1, FLI1 (Homo sapiens, UniProt Q01543 1-452); conditions: protein: recombinant; tags: N-terminal GST; dsDNA, one strand shown
T1 sequence: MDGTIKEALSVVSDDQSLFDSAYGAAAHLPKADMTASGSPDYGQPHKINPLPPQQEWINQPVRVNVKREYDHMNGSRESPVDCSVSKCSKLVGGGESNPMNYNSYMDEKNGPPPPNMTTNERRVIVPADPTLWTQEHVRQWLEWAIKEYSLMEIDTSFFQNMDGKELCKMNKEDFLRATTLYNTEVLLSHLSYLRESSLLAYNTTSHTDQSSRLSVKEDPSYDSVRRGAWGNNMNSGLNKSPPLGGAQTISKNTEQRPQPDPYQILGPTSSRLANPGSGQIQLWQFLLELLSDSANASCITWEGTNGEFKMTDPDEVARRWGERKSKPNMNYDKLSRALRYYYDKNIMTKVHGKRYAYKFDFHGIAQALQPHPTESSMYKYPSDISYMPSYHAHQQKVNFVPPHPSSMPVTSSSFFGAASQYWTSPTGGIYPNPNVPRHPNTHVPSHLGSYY
Method in brief: (§1)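 Beads coated with glutathione captured GST-fused human transcription factors that had been expressed in yeast, and the factors were then given DNA barcodes and pooled with a tag-only sample. The pools were incubated with 200 nmole of a random double-stranded 16-mer DNA library in Tris/NaCl/DTT/glycerol buffer for 30 min at room temperature, washed, crosslinked with 0.1% formaldehyde and proximity-ligated with BsaI/T4 ligase at 37 °C for 1 h. PCR amplification and Illumina NextSeq500 sequencing came last. Binding signal is each hexamer's read frequency for a factor divided by its frequency for the tag-only sample.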

[2] = biological target: T2, ELK1 (Homo sapiens, UniProt P19419 1-428); conditions: protein: recombinant; tags: N-terminal GST; dsDNA, one strand shown
T2 sequence: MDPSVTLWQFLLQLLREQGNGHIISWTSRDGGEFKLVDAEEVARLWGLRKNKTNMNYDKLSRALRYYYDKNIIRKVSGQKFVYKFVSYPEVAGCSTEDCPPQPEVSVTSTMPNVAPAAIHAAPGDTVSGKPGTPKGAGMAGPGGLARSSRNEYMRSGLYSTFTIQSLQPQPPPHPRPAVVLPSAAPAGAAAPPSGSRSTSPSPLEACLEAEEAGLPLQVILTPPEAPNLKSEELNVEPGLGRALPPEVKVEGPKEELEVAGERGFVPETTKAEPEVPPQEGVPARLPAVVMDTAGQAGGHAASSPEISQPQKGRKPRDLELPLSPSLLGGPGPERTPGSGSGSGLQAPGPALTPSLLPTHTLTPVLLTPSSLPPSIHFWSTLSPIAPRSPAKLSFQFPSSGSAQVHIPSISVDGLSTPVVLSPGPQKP
Method in brief: as §1

[3] = biological target: T3, GABPA (Homo sapiens, UniProt Q06546 1-454); conditions: protein: recombinant; tags: N-terminal GST; dsDNA, one strand shown
T3 sequence: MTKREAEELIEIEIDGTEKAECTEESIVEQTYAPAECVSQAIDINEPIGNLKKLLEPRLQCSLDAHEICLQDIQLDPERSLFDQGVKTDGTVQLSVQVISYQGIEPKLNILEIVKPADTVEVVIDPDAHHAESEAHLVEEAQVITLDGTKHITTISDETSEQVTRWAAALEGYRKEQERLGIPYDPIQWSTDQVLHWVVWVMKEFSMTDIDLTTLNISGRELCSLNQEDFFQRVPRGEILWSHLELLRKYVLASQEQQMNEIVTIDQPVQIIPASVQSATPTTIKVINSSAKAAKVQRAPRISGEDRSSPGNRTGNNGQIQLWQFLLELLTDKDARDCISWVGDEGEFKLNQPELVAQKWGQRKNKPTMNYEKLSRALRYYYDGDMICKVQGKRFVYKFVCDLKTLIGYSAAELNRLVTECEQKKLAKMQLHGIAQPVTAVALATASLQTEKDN
Method in brief: as §1

[4] = biological target: T4, ERG (Homo sapiens, UniProt P11308 1-479); conditions: protein: recombinant; tags: N-terminal GST; dsDNA, one strand shown
T4 sequence: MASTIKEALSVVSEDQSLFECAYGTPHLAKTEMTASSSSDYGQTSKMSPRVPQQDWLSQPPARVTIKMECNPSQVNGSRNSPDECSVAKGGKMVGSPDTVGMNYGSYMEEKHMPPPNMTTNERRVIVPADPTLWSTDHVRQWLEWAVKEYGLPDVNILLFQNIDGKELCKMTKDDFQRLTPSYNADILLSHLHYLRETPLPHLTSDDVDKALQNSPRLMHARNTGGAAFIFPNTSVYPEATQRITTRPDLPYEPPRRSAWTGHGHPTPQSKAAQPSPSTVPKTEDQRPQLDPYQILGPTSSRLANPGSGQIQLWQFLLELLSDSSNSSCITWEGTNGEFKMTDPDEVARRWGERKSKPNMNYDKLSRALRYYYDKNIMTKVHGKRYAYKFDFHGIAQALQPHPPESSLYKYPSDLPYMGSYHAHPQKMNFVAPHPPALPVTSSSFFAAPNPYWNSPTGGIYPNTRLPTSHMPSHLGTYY
Method in brief: as §1

[5] = biological target: ELF1 (Homo sapiens, UniProt P32519 1-619); conditions: protein: recombinant; tags: N-terminal GST; dsDNA, one strand shown
Method in brief: as §1

[6] = biological target: T5, EHF (Homo sapiens, UniProt Q9NZC4 1-300); conditions: protein: recombinant; tags: N-terminal GST; dsDNA, one strand shown
T5 sequence: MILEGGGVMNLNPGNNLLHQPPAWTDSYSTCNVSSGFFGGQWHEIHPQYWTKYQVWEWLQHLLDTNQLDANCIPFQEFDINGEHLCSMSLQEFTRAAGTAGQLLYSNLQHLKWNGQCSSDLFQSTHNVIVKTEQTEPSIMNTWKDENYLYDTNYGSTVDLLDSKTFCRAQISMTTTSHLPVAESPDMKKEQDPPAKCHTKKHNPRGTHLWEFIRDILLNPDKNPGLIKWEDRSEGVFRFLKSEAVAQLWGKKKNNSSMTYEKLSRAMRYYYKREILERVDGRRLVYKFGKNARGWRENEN
Method in brief: as §1

[7] = biological target: SPI1 (Homo sapiens, UniProt P17947 1-270); conditions: protein: recombinant; tags: N-terminal GST; dsDNA, one strand shown
Method in brief: as §1

[8] = biological target: SPIB (Homo sapiens, UniProt Q01892 1-262); conditions: protein: recombinant; tags: N-terminal GST; dsDNA, one strand shown
Method in brief: as §1

[9] = biological target: T6, ELK3 (Homo sapiens, UniProt P41970 1-407); conditions: protein: recombinant; tags: N-terminal GST; dsDNA, one strand shown
T6 sequence: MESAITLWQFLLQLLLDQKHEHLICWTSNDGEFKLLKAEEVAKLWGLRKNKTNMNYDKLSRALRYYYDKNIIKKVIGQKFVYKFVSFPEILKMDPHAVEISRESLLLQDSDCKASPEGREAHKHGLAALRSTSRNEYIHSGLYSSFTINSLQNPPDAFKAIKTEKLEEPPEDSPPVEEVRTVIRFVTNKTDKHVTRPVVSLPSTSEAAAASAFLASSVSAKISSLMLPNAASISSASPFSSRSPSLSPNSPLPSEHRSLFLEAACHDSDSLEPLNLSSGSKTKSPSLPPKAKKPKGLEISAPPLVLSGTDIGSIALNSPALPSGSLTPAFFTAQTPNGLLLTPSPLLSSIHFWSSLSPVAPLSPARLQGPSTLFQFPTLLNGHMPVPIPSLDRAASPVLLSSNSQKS
Method in brief: as §1

[10] = biological target: T7, FEV (Homo sapiens, UniProt Q99581 1-238); conditions: protein: recombinant; tags: N-terminal GST; dsDNA, one strand shown
T7 sequence: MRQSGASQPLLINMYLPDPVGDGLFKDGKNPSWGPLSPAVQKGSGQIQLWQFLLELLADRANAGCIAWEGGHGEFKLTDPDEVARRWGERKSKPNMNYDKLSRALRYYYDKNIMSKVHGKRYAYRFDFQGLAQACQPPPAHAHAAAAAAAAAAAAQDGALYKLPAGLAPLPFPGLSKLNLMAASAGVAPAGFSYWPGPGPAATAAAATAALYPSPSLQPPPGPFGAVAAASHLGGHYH
Method in brief: as §1

[11] = biological target: ETV5 (Homo sapiens, UniProt P41161 1-510); conditions: protein: recombinant; tags: N-terminal GST; dsDNA, one strand shown
Method in brief: as §1

[12] = biological target: HSF1 (Homo sapiens, UniProt Q00613 1-529); conditions: protein: recombinant; tags: N-terminal GST; chain copies: 3; dsDNA, one strand shown
Method in brief: as §1

[13] = biological target: T8, SPIC (Homo sapiens, UniProt Q8N5J4 1-248); conditions: protein: recombinant; tags: N-terminal GST; dsDNA, one strand shown
T8 sequence: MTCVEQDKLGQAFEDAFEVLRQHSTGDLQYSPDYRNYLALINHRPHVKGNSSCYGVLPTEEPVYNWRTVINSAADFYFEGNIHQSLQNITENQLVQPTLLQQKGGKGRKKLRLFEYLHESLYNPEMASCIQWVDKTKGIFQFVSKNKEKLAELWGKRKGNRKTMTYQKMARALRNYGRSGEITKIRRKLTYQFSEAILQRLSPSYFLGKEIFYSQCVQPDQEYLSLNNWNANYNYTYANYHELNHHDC
Method in brief: as §1

[14] = biological target: ELF4 (Homo sapiens, UniProt Q99607 1-663); conditions: protein: recombinant; tags: N-terminal GST; dsDNA, one strand shown
Method in brief: as §1

[15] = biological target: T9, ELK4 (Homo sapiens, UniProt P28324-2 1-405); conditions: protein: recombinant; tags: N-terminal GST; dsDNA, one strand shown
T9 sequence: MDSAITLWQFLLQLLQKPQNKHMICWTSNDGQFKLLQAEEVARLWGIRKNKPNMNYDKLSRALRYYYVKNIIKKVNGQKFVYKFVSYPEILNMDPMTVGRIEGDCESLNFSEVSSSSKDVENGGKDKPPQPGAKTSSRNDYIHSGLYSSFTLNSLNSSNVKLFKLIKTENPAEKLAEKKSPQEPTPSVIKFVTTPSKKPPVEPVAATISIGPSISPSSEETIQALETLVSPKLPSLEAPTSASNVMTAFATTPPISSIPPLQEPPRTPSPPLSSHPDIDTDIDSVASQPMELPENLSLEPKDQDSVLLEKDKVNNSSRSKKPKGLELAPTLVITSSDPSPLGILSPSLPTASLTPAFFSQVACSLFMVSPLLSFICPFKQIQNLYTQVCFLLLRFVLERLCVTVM
Method in brief: as §1

[16] = biological target: T10, ETV2 (Homo sapiens, UniProt O00321 1-342); conditions: protein: recombinant; tags: N-terminal GST; dsDNA, one strand shown
T10 sequence: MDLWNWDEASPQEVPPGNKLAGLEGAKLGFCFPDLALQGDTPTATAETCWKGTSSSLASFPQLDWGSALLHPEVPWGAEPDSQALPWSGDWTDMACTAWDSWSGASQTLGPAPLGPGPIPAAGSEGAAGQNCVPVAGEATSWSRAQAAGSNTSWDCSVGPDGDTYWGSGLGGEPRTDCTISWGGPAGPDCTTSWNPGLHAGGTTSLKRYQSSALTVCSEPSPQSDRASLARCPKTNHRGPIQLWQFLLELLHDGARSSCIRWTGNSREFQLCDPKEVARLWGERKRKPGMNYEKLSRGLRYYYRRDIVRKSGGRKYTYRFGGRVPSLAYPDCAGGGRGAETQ
Method in brief: as §1

[17] = biological target: T11, ELF3 (Homo sapiens, UniProt P78545 1-371); conditions: protein: recombinant; tags: N-terminal GST; dsDNA, one strand shown
T11 sequence: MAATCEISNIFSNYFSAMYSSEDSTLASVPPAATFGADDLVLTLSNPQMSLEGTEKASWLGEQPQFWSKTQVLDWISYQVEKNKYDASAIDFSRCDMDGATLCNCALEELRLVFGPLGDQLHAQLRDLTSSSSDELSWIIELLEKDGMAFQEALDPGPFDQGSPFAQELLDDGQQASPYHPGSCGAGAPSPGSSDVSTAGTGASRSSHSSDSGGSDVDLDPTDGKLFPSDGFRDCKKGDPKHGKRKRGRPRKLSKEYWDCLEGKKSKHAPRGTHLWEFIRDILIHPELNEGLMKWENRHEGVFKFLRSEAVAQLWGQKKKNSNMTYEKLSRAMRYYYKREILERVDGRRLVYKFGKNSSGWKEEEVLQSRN
Method in brief: as §1

[18] = biological target: CRX (Homo sapiens, UniProt O43186 1-299); conditions: protein: recombinant; tags: N-terminal GST; dsDNA, one strand shown
Method in brief: as §1

[19] = biological target: ETV1 (Homo sapiens, UniProt P50549 1-477); conditions: protein: recombinant; tags: N-terminal GST; dsDNA, one strand shown
Method in brief: as §1

Sequence of ELF1 (P32519 whole entry): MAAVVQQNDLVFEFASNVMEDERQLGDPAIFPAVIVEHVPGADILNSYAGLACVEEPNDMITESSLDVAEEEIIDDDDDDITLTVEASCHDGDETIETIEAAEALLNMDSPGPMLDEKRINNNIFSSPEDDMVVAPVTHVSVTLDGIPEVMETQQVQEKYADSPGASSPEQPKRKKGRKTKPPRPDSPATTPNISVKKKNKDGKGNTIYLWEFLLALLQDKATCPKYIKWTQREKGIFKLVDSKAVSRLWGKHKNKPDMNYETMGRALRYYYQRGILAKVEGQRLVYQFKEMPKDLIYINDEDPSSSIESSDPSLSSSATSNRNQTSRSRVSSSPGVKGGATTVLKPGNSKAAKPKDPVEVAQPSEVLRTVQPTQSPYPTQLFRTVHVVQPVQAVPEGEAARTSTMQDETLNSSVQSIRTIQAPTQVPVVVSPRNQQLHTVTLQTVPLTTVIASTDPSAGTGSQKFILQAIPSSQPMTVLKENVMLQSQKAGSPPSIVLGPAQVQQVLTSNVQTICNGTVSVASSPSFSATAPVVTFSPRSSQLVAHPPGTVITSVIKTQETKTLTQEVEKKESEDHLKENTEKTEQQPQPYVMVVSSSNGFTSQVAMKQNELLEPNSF
Sequence of ETV1 (P50549 whole entry): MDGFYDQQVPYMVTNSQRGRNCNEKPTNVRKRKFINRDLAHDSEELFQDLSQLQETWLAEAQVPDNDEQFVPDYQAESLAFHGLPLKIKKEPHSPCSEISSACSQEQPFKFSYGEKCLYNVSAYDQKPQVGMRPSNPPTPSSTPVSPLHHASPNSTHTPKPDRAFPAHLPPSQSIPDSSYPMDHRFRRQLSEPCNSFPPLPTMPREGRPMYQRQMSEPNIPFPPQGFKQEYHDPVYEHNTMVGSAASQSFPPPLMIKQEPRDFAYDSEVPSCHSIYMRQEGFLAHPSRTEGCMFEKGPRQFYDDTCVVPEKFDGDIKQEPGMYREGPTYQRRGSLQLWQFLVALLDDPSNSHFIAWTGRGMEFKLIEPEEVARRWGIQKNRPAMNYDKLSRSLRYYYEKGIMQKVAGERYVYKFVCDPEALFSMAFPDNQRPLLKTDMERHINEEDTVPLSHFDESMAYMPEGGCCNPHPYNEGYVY
Sequence of SPIB (Q01892 whole entry): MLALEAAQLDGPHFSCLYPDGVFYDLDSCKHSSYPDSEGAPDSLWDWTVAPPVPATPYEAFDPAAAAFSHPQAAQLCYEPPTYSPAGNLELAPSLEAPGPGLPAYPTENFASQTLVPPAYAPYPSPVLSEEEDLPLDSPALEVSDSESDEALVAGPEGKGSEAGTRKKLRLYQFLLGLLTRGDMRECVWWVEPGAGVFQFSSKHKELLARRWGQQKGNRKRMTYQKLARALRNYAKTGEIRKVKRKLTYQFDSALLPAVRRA
Sequence of HSF1 (Q00613 whole entry): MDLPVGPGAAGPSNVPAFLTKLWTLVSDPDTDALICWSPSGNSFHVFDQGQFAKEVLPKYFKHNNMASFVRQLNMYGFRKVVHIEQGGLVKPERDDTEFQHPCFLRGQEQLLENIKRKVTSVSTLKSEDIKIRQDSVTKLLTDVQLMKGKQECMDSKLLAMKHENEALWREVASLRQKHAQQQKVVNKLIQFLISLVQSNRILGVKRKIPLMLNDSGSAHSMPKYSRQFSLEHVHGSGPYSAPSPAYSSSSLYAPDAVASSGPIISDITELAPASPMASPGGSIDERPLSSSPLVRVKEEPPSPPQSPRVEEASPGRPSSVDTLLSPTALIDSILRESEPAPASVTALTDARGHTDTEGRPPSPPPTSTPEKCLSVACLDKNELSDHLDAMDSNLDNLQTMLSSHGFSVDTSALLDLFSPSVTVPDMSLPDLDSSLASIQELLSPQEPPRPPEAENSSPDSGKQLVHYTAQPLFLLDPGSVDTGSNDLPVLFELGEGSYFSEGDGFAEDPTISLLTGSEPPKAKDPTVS
Sequence of CRX (O43186 whole entry): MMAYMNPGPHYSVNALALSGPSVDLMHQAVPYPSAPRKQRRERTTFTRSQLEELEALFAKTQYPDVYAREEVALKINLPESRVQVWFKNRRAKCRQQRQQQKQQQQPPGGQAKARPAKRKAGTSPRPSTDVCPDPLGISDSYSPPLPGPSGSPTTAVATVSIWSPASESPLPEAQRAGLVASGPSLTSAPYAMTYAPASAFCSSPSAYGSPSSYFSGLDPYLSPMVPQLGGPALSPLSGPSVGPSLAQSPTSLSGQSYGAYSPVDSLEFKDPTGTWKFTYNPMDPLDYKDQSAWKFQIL
Sequence of ETV5 (P41161 whole entry): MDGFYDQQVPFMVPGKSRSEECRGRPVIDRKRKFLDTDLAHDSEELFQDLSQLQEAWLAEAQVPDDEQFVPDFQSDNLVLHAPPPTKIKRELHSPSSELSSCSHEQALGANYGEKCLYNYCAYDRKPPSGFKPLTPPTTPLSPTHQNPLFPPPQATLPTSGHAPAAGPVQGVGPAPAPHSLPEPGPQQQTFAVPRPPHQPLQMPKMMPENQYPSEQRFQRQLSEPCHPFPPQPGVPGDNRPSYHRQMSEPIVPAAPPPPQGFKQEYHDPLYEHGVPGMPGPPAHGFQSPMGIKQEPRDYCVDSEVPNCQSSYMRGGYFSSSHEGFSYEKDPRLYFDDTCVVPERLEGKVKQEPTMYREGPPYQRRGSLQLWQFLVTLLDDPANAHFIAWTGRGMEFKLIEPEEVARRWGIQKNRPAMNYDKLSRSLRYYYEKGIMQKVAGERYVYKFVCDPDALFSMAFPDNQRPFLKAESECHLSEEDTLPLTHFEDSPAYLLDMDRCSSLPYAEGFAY
Sequence of ELF4 (Q99607 whole entry): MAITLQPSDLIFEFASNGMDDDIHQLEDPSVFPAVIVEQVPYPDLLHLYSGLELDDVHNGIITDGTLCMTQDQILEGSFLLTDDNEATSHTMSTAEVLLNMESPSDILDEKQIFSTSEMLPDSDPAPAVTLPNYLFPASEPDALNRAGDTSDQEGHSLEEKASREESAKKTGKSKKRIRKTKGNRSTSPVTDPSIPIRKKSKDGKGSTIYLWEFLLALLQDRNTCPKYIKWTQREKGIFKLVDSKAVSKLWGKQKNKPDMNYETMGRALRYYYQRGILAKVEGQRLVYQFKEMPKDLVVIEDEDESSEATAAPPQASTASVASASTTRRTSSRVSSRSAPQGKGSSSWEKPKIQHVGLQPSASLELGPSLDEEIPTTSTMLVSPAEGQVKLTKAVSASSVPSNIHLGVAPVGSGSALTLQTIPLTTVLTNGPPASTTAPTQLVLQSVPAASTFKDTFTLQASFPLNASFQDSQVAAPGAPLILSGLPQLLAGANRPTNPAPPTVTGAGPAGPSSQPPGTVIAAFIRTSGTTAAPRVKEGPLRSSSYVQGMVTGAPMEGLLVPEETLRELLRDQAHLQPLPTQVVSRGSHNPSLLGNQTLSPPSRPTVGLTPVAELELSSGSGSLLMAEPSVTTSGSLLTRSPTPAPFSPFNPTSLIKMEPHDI

TCCCGT
binding signal [1]: 1.24 fold enrichment (6-mer frequency, TF over GST control) | binding signal [2]: 1.23 fold enrichment (6-mer frequency, TF over GST control) | binding signal [3]: 1.26 fold enrichment (6-mer frequency, TF over GST control) | binding signal [4]: 1.37 fold enrichment (6-mer frequency, TF over GST control) | binding signal [5]: 1.26 fold enrichment (6-mer frequency, TF over GST control) | binding signal [6]: 1.35 fold enrichment (6-mer frequency, TF over GST control) | binding signal [7]: 1.43 fold enrichment (6-mer frequency, TF over GST control) | binding signal [8]: 1.3 fold enrichment (6-mer frequency, TF over GST control) | binding signal [9]: 1.3 fold enrichment (6-mer frequency, TF over GST control) | binding signal [10]: 1.3 fold enrichment (6-mer frequency, TF over GST control) | binding signal [11]: 1.38 fold enrichment (6-mer frequency, TF over GST control) | binding signal [12]: 1.35 fold enrichment (6-mer frequency, TF over GST control) | binding signal [13]: 1.28 fold enrichment (6-mer frequency, TF over GST control) | binding signal [14]: 1.23 fold enrichment (6-mer frequency, TF over GST control) | binding signal [15]: 1.41 fold enrichment (6-mer frequency, TF over GST control) | binding signal [16]: 1.29 fold enrichment (6-mer frequency, TF over GST control) | binding signal [17]: 1.37 fold enrichment (6-mer frequency, TF over GST control) | binding signal [18]: 1.18 fold enrichment (6-mer frequency, TF over GST control) | binding signal [19]: 1.3 fold enrichment (6-mer frequency, TF over GST control)
